Hits are enriched below; roughly 3.6% of the tested compounds scored in any of these assays.
mHTT CaM bind: mHTT-calmodulin interaction abrogation; 190,000 compounds, 3.6% hits; AlphaScreen His-mHTT/GST-CaM binding, luminescence; P42858; inhibition, % at 15 µM
Pf apPOL block: Pf-apPOL DNA polymerase inhibition; Recombinant Pf-apPOL, molecular beacon fluorescence, 1.5 h; inhibition, % at 10 µM; 210,000 compounds, 0.25% hits; AID 1794808
A number is an active result; i = inactive; nt = no result given. Cut-off read from the data, not from the text of the source: active = inhibition above about 50%; inactive = the rest.

SMILES	mHTT CaM bind	Pf apPOL block
CC1=C(C(=O)Nc2cccc(F)c2)C(c2ccccc2Cl)C2=C(CC(C)(C)CC2=O)N1 (stereo not given)	i	i
CCN1c2cc(C)ccc2-n2cccc2C12CCN(C(=O)Cc1cccs1)CC2	98	i
COc1ccc(C(=O)C(C)OC(=O)CCc2c[nH]c3ccccc23)cc1 (stereo not given)	90	i
Cc1ccc(-c2noc(-c3ccc(=O)n(CC(=O)OC(C)C)n3)n2)cc1	i	i
CC(=O)Nc1cc(C(=O)NC2CCCC(C)C2C)ccc1S(=O)(=O)c1ccc(Cl)cc1 (stereo not given)	i	71
O=C1/C(=C/c2ccc(F)cc2F)Sc2ccccc21	i	i
CC(C)n1cnc2c1c(=O)n(CCc1ccccc1)c(=O)n2-c1ccc(F)cc1	i	i
CCCCC[C@H](C)N1C[C@@H](COCc2ccccc2)Oc2cc(N3CC[C@H](N(C)C)C3)ccc2S1(=O)=O	i	i
O=C1OC(c2ccccc2F)=N/C1=C/c1ccc(Cl)cc1Cl	i	i
COc1ccc(C(CC(=O)N2CCCC2)c2c(OC)cc(OC)c3c(-c4ccccc4)cc(=O)oc23)cc1 (stereo not given)	81	i
O=C1Nc2cc(C(=O)N3CCN(c4cccc(Cl)c4)CC3)ccc2N2CCCCC12 (stereo not given)	93	i
O=C(Cc1ccsc1)N1CCCn2cc(-c3ccccc3)nc21	i	i
Cc1ccc(S(=O)(=O)N=C2NC(=O)/C(=C/c3ccccn3)S2)cc1	i	i
Cc1ccc(NC(=O)N2CC3CCCN3c3ccccc32)cc1Cl (stereo not given)	89	i
Cc1ccc(NC(=O)N2CC3CCCN3c3ccccc32)c(C)c1 (stereo not given)	67	i
Cc1ccc(SC[C@H](Cc2ccccc2)N2CC[C@@H](C)CCC2=O)cc1	i	i
Nc1nc(-c2ccc3c(c2)OCO3)cs1	i	i
NS(=O)(=O)c1ccc(C(F)(F)F)cc1Cl	nt	i
CCCCOc1ccccc1NC(=O)CN1C(=O)c2ccccc2C1=O	i	i
COc1ccccc1/C=C1\N=C(c2ccc([N+](=O)[O-])cc2Cl)OC1=O	i	i
CC[N+]1(CC(O)COc2ccc(C34CC5CC(CC(C5)C3)C4)cc2)CCCC1 (stereo not given)	i	i
Cc1cc(C)nc(Nc2nc(C(=O)NCCn3nc(-c4ccco4)ccc3=O)cs2)n1	62	i
Clc1ccc(Nc2nc(NCCCn3ccnc3)nc3nc[nH]c23)cc1	99.0	i
COc1ccccc1N1CCN(C(C)C(=O)Nc2ccc(F)cc2)CC1 (stereo not given)	i	i
CCOc1ccc(-c2c(C#N)c(N)n3c(nc4ccccc43)c2C#N)cc1OC	i	i
SMILES	mHTT CaM bind	Pf apPOL block
O=C(c1n[nH]c2c1CCCCCC2)N1CCc2c(nc3cc(-c4ccccc4)[nH]n3c2=O)C1	i	i
CCn1c(N2CCC(C(=O)Nc3cc(OC)c(OC)c(OC)c3)CC2)cc(=O)n(C)c1=O	62	i
CCOc1cc(/C=C2\C(=O)Nc3ccc(Br)cc32)cc(Cl)c1O	100.0	i
Cc1ccc(S(=O)(=O)N2CCC(CN3CCCCCC3)CC2)c(C)c1	i	i
COc1ccc(C2=COC3(CCCN(C(=O)c4ccccc4)C3)C2)cc1 (stereo not given)	65	i
CCn1c(C2CCN(C(=O)Cc3cccc(C)c3)C2)nc2cccnc21 (stereo not given)	i	i
O=S(=O)(CCc1ccccc1)NCCN1CCN(c2ccccc2F)CC1	i	i
O=C(NC(Nc1cccc2cccnc12)C(Cl)(Cl)Cl)c1ccc(Br)cc1 (stereo not given)	i	i
O=C1OC(c2cncc(Br)c2)=N/C1=C/c1ccc([N+](=O)[O-])cc1	i	i
NNc1ncc([N+](=O)[O-])c2nc[nH]c12	100	nt
CC1(C)CC(=O)C2=C(C1)Nc1ccccc1NC2c1ccc(-c2ccc([N+](=O)[O-])cc2)o1 (stereo not given)	73	i
O=C(Nc1cnc(-c2ccccc2)nc1)c1ccc(Br)o1	i	i
O=[N+]([O-])c1cc(C=NN=Cc2csc([N+](=O)[O-])c2)cs1	nt	i
CN(C)C1=C(Nc2cccc(I)c2)C(=O)c2ccccc2C1=O	92	i
COc1ccc(S(=O)(=O)c2cc(NC(=O)c3ccccc3)c(C)c(C)c2O)cc1	i	i
CN(C1=CC(=O)c2ccccc2C1=O)c1ccccc1	60	i
Cn1nc(C(=O)NCc2ccccc2)c2c1CCN(C(=O)c1ccccc1F)C2	53	i
CC(=O)c1c(C(C)=O)c(C)n(-c2ccc(N)cc2)c1C	i	i
O=C(c1cnn2cccnc12)N1CCCC1c1ccc(F)cc1 (stereo not given)	i	i
COc1ccc(N2CCN(Cc3nc4cc(Cl)c(Cl)cc4[nH]c3=O)CC2)cc1	53	i
CCc1ccc(CNC(=O)C2c3cc(OC)c(OC)cc3C(=O)N3CCc4ccccc4C23)cc1 (stereo not given)	i	i
Cc1ccc(NC(=O)N2CCOc3ccc(C)cc32)cc1	i	i
COc1ccccc1C(NC(C)=O)c1ccc2cccnc2c1O (stereo not given)	100	i
CN(C)c1ccc(NC(=O)c2ccc(Cn3cc([N+](=O)[O-])cn3)cc2)cc1	75.0	i
CC(=O)Nc1c(C(=O)c2ccc(F)cc2)oc2ccc(Cl)cc12	i	i
SMILES	mHTT CaM bind	Pf apPOL block
O=C1OC(c2ccc(Cl)cc2)=C/C1=C\c1ccco1	i	i
N#Cc1c(-c2ccccc2)cc(-c2ccco2)c(C#N)c1N	55	i
COc1ccc(-c2nnc(NC(=O)c3ccc(S(=O)(=O)N4CCCCCC4)cc3)o2)cc1	i	i
CCN1CCN(C(=O)CCC2CCCN(C(=O)Nc3cccc(F)c3)C2)CC1 (stereo not given)	i	i
Nc1c(C(=O)N2CCCCC2)nnn1-c1ccccc1	i	i
COc1ccc(Cl)cc1NC(=O)C(=O)NCc1cccnc1	i	i
CC(C)S(=O)(=O)Nc1ccc2c(c1)CN(C(=O)c1ccco1)CC2	i	i
COCCNC(=O)C1CCN(CC2CC=CCC2)CC1 (stereo not given)	i	i
Nc1cc(C(=O)c2ccc(O)c(N)c2)ccc1O	i	i
CCc1cccc(C)c1NC(=O)c1cc(OC)c(OC)c(OC)c1Br	i	i
COc1ccccc1-n1cnc2cc(NC(=O)c3cc(OC)c(OC)c(OC)c3)ccc21	i	i
CC(=O)N1N=C(c2c(-c3ccccc3)c3cc(Cl)ccc3[nH]c2=O)CC1c1ccccc1Cl (stereo not given)	93	i
CC1(C)CC(=O)c2cc3c(N)c(C(=O)Nc4ccc(Cl)c(Cl)c4)sc3nc2C1	i	i
COc1ccc(NC(=O)c2c(C)sc3c(C)c(C)[nH]c23)cc1	54	i
O=C(NCCc1nnc2ccc(SCc3ccccn3)nn12)c1ccccc1	i	i
Cc1cc2c(cc1Br)NC(=O)C21C(C#N)=C(N)Oc2cc(N)ccc21 (stereo not given)	i	i
O=[N+]([O-])c1cc(Br)c(O)c(/C=C/c2ccc3cccc(O)c3n2)c1	82.8	i
O=C(O)/C=C/c1cccc(N=Cc2ccc([N+](=O)[O-])o2)c1	71	i
O=C(Nc1ccccc1)N1CCn2cccc2C1Cc1ccccc1 (stereo not given)	i	i
COc1ccc(CN(CCC2(CCC(C)C)CCOC(C)(C)C2)C(C)=O)cc1 (stereo not given)	i	i
COc1cccc(CNc2ccc3c(c2)CCC3)c1	67	i
Oc1ccc(Br)cc1C1=NNC(c2cccs2)C1 (stereo not given)	i	i
O=C1CCCC2=C1C(c1ccccc1Cl)n1nc(-c3cccc(O)c3)nc1N2 (stereo not given)	i	i

Assay outcomes from PubChem BioAssay.
